Experimental data: ChEMBL document CHEMBL1961873, “Compounds: GSK PKIS; Assays: Nanosyn kinase panel” (2012)

Legend:
[1] = molecular target: T1, Aurora kinase A (Homo sapiens) (UniProt O14965); conditions: at 1 µM;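 also: values are mean percent inhibition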
T1 sequence (whole entry): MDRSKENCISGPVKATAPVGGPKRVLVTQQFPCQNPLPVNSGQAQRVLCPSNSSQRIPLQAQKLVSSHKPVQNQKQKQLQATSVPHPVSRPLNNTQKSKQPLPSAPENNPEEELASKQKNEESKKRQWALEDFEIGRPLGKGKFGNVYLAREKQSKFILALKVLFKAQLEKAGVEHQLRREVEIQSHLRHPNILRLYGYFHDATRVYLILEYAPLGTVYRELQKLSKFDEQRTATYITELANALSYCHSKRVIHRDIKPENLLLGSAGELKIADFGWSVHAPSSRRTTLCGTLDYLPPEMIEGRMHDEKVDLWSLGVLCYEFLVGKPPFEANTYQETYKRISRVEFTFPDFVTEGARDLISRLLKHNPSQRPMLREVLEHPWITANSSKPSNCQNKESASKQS

[2] = molecular target: Aurora kinase B (Homo sapiens) (UniProt Q96GD4); conditions: at 0.1 µM
Sequence of Aurora kinase B (Homo sapiens) (Q96GD4 whole entry): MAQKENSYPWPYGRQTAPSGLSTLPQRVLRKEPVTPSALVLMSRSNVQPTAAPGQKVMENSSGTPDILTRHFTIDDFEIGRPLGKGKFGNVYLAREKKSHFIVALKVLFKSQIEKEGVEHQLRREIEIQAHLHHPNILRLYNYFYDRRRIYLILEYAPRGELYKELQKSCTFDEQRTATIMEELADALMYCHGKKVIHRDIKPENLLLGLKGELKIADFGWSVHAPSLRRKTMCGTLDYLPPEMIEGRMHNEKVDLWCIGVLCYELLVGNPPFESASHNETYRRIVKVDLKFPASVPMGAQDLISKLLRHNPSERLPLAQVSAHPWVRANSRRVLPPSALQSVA

[3] = molecular target: Aurora kinase B (Homo sapiens) (UniProt Q96GD4); conditions: at 1 µM
[4] = molecular target: T2, Aurora kinase C (Homo sapiens) (UniProt Q9UQB9); conditions: at 0.1 µM
T2 sequence (whole entry): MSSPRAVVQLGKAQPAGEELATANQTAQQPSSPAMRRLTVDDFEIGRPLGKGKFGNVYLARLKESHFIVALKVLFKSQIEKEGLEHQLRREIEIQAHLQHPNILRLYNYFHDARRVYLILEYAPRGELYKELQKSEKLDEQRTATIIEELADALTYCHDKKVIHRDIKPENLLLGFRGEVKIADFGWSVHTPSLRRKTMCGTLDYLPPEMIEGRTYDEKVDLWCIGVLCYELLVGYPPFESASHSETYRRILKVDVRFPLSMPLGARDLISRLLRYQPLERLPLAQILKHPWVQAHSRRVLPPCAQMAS

[5] = molecular target: T2, Aurora kinase C (Homo sapiens); conditions: at 1 µM
[6] = molecular target: Serine/threonine-protein kinase 10 (Homo sapiens) (UniProt O94804); conditions: at 0.1 µM
Sequence of Serine/threonine-protein kinase 10 (Homo sapiens) (O94804 whole entry, looked up): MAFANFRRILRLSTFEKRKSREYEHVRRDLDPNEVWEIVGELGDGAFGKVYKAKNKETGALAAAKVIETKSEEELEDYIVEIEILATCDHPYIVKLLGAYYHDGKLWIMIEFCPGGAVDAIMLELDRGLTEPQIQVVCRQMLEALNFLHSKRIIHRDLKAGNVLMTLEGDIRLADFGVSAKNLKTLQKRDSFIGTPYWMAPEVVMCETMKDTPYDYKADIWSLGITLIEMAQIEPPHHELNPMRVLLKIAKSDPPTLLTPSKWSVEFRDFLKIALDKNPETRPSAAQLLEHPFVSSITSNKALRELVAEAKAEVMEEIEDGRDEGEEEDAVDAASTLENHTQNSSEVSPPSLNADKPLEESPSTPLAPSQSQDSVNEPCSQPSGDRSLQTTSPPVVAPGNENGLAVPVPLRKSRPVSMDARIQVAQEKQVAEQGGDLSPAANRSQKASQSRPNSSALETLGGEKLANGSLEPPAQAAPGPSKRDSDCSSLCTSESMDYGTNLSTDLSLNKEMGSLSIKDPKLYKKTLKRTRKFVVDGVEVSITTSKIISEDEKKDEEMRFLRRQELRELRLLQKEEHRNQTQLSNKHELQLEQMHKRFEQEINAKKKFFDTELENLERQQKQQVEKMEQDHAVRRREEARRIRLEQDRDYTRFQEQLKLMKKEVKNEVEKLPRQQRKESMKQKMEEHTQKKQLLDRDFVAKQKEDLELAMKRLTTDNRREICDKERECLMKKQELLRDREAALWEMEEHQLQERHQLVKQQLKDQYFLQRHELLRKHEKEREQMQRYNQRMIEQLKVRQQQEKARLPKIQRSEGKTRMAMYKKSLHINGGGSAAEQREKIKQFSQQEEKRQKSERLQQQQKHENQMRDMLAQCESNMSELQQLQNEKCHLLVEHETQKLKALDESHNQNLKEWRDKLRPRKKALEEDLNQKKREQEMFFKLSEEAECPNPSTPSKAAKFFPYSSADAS

[7] = molecular target: Serine/threonine-protein kinase 10 (Homo sapiens) (UniProt O94804); conditions: at 1 µM
[8] = molecular target: T3, Mitogen-activated protein kinase kinase kinase kinase 2 (Homo sapiens) (UniProt Q12851); conditions: at 0.1 µM
T3 sequence (whole entry): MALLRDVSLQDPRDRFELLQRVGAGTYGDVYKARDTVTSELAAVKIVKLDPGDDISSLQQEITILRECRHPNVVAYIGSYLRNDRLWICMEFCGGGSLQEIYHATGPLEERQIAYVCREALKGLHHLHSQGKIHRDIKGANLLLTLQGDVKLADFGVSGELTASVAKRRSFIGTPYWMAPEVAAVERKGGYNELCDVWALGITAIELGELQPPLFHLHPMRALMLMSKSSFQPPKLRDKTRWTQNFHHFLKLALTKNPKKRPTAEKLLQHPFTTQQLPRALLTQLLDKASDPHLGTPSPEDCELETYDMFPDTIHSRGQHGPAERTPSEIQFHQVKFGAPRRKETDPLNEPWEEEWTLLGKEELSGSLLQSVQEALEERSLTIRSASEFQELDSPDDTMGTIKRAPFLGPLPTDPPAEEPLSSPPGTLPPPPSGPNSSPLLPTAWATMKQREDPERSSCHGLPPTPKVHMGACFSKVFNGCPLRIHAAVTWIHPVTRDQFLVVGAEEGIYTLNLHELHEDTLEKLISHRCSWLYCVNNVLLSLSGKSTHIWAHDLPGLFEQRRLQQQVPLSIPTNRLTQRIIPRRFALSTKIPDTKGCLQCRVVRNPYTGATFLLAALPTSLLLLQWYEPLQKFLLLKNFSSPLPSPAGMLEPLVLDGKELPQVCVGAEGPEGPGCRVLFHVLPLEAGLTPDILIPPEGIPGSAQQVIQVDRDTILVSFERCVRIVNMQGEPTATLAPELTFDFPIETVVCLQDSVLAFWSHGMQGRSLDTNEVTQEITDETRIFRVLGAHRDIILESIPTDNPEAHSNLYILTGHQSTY

[9] = molecular target: T3, Mitogen-activated protein kinase kinase kinase kinase 2 (Homo sapiens); conditions: at 1 µM
[10] = molecular target: Mitogen-activated protein kinase kinase kinase kinase 4 (Homo sapiens) (UniProt O95819); conditions: at 0.1 µM
Sequence of Mitogen-activated protein kinase kinase kinase kinase 4 (Homo sapiens) (O95819 2-1239 limits assumed): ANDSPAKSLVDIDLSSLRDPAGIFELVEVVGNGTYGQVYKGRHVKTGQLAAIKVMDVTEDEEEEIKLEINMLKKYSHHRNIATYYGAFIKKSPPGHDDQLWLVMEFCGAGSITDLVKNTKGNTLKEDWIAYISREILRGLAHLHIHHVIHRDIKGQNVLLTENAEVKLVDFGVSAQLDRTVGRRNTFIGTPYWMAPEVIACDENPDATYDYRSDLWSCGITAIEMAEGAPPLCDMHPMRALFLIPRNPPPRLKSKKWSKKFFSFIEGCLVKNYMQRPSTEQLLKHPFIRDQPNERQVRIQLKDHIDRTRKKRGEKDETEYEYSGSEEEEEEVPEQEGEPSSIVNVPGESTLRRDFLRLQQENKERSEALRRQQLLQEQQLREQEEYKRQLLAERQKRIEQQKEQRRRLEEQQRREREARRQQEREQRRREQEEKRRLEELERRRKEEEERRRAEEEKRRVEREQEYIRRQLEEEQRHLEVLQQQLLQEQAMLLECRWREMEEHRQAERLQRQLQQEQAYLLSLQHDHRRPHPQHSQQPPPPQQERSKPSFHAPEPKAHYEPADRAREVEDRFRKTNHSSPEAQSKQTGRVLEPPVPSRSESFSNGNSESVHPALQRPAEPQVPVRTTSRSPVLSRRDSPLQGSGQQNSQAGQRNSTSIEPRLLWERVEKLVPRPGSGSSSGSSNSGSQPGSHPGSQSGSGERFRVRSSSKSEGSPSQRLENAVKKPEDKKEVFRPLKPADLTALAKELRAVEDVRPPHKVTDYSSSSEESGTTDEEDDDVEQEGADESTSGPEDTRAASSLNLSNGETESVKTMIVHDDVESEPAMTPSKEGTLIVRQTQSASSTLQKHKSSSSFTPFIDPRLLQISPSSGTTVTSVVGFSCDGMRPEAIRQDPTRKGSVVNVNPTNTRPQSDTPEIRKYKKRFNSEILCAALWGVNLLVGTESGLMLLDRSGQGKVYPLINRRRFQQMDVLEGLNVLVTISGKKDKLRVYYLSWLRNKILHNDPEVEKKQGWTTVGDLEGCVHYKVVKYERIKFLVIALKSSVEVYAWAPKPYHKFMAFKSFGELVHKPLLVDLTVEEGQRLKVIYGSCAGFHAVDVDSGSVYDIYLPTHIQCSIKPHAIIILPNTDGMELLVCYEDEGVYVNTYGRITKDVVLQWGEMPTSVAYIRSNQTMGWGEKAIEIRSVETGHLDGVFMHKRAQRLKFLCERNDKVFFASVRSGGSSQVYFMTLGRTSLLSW

[11] = molecular target: Mitogen-activated protein kinase kinase kinase kinase 4 (Homo sapiens) (UniProt O95819); conditions: at 1 µM
[12] = molecular target: Dual specificity mitogen-activated protein kinase kinase 1 (Homo sapiens) (UniProt Q02750); conditions: at 0.1 µM
Sequence of Dual specificity mitogen-activated protein kinase kinase 1 (Homo sapiens) (Q02750 whole entry): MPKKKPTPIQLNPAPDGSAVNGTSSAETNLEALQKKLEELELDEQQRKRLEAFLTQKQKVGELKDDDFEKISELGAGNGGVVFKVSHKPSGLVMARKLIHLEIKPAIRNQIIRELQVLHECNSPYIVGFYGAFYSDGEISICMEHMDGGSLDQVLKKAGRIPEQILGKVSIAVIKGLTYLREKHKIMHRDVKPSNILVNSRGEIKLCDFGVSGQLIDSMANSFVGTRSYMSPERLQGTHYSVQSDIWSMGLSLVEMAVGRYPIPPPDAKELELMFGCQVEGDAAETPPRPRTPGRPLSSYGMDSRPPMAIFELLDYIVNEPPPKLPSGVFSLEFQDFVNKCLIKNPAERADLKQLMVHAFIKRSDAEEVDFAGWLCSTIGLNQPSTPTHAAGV

[13] = molecular target: Dual specificity mitogen-activated protein kinase kinase 1 (Homo sapiens) (UniProt Q02750); conditions: at 1 µM
[14] = molecular target: Misshapen-like kinase 1 (Homo sapiens) (UniProt Q8N4C8); conditions: at 0.1 µM
Sequence of Misshapen-like kinase 1 (Homo sapiens) (Q8N4C8 whole entry, looked up): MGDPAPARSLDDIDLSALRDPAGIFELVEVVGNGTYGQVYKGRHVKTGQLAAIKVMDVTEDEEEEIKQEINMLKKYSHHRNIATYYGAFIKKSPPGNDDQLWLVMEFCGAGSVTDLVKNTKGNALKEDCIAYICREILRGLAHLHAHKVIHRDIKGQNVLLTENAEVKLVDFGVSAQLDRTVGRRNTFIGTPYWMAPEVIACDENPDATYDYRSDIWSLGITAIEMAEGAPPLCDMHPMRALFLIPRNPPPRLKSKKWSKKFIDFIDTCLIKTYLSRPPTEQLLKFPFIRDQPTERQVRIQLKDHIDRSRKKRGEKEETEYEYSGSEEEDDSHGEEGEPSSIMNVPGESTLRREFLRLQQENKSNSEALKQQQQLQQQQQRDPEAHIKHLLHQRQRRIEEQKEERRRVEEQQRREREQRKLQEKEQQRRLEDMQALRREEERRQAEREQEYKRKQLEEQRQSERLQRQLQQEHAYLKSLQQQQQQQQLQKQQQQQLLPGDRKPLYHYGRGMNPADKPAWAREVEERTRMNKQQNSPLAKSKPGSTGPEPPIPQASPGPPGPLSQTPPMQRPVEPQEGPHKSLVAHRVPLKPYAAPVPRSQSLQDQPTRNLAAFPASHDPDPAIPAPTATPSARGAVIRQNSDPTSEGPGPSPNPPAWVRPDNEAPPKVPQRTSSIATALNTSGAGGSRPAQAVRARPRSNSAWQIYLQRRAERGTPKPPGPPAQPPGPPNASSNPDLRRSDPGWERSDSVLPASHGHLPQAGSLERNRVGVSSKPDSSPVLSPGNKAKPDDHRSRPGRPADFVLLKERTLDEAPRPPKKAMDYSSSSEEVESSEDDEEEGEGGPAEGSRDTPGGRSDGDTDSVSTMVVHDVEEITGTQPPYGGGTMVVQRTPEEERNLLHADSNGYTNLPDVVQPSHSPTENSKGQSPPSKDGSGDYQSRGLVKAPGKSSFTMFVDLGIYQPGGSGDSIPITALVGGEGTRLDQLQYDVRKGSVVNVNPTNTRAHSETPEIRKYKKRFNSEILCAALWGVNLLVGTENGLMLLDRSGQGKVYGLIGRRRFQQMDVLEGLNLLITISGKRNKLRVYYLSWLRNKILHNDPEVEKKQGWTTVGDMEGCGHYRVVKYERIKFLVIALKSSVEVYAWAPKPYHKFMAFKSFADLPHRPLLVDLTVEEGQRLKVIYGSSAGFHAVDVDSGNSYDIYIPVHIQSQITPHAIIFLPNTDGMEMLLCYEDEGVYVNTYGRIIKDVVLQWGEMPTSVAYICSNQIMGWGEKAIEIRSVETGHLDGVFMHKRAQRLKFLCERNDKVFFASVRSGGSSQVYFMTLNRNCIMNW

[15] = molecular target: Misshapen-like kinase 1 (Homo sapiens) (UniProt Q8N4C8); conditions: at 1 µM
[16] = molecular target: T4, Serine/threonine-protein kinase 4 (Homo sapiens) (UniProt Q13043); conditions: at 0.1 µM
T4 sequence (whole entry): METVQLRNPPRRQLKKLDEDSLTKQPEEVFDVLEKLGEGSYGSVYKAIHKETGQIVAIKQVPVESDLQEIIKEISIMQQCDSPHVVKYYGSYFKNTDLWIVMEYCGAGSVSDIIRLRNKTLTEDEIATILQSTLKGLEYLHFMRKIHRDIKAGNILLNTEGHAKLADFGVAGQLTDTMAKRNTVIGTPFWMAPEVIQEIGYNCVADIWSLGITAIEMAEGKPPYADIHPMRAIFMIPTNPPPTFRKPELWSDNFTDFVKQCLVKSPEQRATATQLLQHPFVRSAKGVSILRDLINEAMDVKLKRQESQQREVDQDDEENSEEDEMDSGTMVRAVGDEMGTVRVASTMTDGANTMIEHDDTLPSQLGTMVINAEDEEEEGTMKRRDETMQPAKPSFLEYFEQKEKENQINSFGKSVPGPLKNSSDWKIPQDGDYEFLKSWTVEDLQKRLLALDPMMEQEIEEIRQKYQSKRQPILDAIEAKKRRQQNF

[17] = molecular target: T4, Serine/threonine-protein kinase 4 (Homo sapiens); conditions: at 1 µM
[18] = molecular target: T5, Serine/threonine-protein kinase 3 (Homo sapiens) (UniProt Q13188); conditions: at 0.1 µM
T5 sequence (whole entry): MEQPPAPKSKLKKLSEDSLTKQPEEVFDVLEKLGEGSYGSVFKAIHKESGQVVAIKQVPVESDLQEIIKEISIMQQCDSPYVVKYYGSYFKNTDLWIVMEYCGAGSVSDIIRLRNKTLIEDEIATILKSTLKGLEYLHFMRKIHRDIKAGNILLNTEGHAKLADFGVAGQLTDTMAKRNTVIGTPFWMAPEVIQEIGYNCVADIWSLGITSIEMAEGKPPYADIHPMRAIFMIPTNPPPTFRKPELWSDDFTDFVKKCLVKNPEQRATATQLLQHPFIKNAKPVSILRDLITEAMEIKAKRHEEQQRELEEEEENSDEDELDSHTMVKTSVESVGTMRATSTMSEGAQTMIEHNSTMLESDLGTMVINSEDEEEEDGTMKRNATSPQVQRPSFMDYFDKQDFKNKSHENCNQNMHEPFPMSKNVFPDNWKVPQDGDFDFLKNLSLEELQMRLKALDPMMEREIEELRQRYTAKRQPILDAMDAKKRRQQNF

[19] = molecular target: T5, Serine/threonine-protein kinase 3 (Homo sapiens); conditions: at 1 µM
[20] = molecular target: Serine/threonine-protein kinase 26 (Homo sapiens) (UniProt Q9P289); conditions: at 0.1 µM
Sequence of Serine/threonine-protein kinase 26 (Homo sapiens) (Q9P289 2-416 limits assumed): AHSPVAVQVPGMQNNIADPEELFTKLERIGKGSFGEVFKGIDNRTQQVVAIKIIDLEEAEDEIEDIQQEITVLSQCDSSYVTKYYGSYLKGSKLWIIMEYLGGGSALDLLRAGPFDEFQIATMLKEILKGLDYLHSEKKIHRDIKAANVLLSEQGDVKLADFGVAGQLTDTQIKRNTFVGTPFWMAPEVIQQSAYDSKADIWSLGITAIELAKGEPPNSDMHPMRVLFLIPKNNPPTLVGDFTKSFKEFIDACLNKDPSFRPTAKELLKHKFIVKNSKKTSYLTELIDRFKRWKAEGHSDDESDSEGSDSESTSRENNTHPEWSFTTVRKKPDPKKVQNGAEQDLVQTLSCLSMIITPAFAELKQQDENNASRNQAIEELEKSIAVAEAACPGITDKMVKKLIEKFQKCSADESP

| SMILES | inhibition [1] [%] | inhibition [2] [%] | inhibition [3] [%] | inhibition [4] [%] | inhibition [5] [%] | inhibition [6] [%] | inhibition [7] [%] | inhibition [8] [%] | inhibition [9] [%] | inhibition [10] [%] | inhibition [11] [%] | inhibition [12] [%] | inhibition [13] [%] | inhibition [14] [%] | inhibition [15] [%] | inhibition [16] [%] | inhibition [17] [%] | inhibition [18] [%] | inhibition [19] [%] | inhibition [20] [%] |
| --- | --- | --- | --- | --- | --- | --- | --- | --- | --- | --- | --- | --- | --- | --- | --- | --- | --- | --- | --- | --- |
| COc1cc(C)c(NC(=O)CN(C)C)cc1Nc1nc(Nc2cccc(F)c2C(N)=O)c2cc[nH]c2n1 | 13.5 | -2.09 | 6.07 | -0.55 | 12.3 | 2.47 | 3.17 | 9.71 | 43.9 | 4.26 | 17.8 | 3.12 | 6.41 | 3.15 | 13.8 | 4.73 | 17.7 | 5.85 | 7.94 | 0.41 |
| CS(=O)(=O)Nc1ccc(N/C=C2\C(=O)Nc3ccccc32)cc1 | 47.6 | 7.77 | 43 | 6.66 | 61.1 | -2.57 | 0.71 | 2.65 | 18.6 | 18.1 | 73 | -3.18 | -0.2 | 11.8 | 63.8 | 6.72 | 51.9 | -0.42 | 24.6 | 0.42 |
| COc1cc(C=NNc2ncnc3c2cnn3-c2ccccc2)ccc1O | 94 | 11.5 | 56.8 | 9.9 | 88.3 | 5.58 | 26.1 | 4.63 | 19.3 | 28.1 | 70.6 | 1.68 | 1.06 | 24 | 64.7 | 2.58 | 11.5 | 3.41 | 6.24 | 1.85 |
| CCn1c(-c2nonc2N)nc2cncc(C(=O)N3CCNCC3)c21 | 2.9 | 3.66 | 4.51 | -0.51 | 1.12 | 10.8 | 8.24 | 1.51 | 2.14 | 3.11 | 4.49 | 5.61 | 4.93 | 5.47 | 6.02 | 3.69 | 5.39 | 8.73 | 8.25 | -0.22 |
| COc1cc2c(cc1Nc1nc(N3CCc4ccccc43)c3cc[nH]c3n1)N(C(=O)CN(C)C)CC2 | 2.61 | 0.77 | 3.08 | 0.6 | 8.2 | 1.91 | 1.24 | 0.88 | 3.15 | 1.37 | 2.27 | 1.49 | 2.14 | 3.79 | -0.01 | 5.66 | 6.86 | 6.28 | 5.22 | -0.61 |
| Cc1cccc(-c2n[nH]cc2-c2ccc3ncccc3n2)n1 | 2.37 | -1.18 | 4.2 | 0.3 | -2.95 | 3.36 | 7.9 | 1.72 | 0.72 | 5.33 | 30.9 | 1.75 | 1.88 | 4.05 | 19.5 | -0.22 | 0.4 | -0.46 | 0.93 | -1.15 |
